The text below walks through data of PubChem BioAssay (NCI).

Test systems include DU-145 prostate; K-562 leukemia; MDA-MB-231 breast; RXF 393 renal; SF-268 CNS; SF-539 CNS; UACC-257 melanoma; M14 melanoma; HCT-15 colon; HT29 colon; SNB-75 CNS; SNB-19 CNS; U251 CNS; PC-3 prostate; SK-MEL-5 melanoma; UACC-62 melanoma; LOX IMVI melanoma; SK-MEL-28 melanoma; MALME-3M melanoma; SF-295 CNS.
Common to all, as to test: NCI-60 one-dose screen, 48 h (100 = growth as untreated, 0 = no growth, -100 = all killed)
Holding throughout (details): 10 µM unless noted

Each structure is given as a SMILES string. Compounds without any hit were thinned out: in the full panel of roughly 83,000, 20% have a hit.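 96-well plates, one dose, 48 hours. Percent growth reported; active if below 10.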 Unmarked numbers belong to inactive results. Activity calls are given as the source filed them.

Regarding `COc1cc(Cn2c(-c3ccccc3)cc3c2-c2oncc2CC3)cc(OC)c1OC`, the growth in the test on DU-145 prostate is -21.1% (active); with K-562 leukemia it was 11.8%; in the test on MDA-MB-231 breast, 47.1%; in the test with RXF 393 renal, 9.54% (active); with SF-268 CNS it was 44.8%; in the test with SF-539 CNS, -3.28% (active). The growth was 58.8% in the test on UACC-257 melanoma; 21.9% in the test with M14 melanoma; 27.6% with HCT-15 colon; 4.59% (active) in the test with HT29 colon; -17.3% (active) in the test on SNB-75 CNS; 44.5% with SNB-19 CNS. The growth with U251 CNS was 24.1%; in the test with PC-3 prostate, 20.6%; in the test with SK-MEL-5 melanoma it was 18.4%; with UACC-62 melanoma, 47.5%; with LOX IMVI melanoma, 39.4%; in the test with SK-MEL-28 melanoma it was 49.7%.
As for `O=C1C=CC(=O)N1CO`, the growth in the test on K-562 leukemia is -29.9% (active); in the test on MALME-3M melanoma, 130%; in the test with MDA-MB-231 breast, 109%; in the test on RXF 393 renal it was 168%; in the test on SF-268 CNS it was 111%; in the test with SF-295 CNS it was 131%. For the same compound, the growth was 111% in the test with SF-539 CNS; 109% in the test with UACC-257 melanoma; 109% in the test on M14 melanoma; 116% in the test with HCT-15 colon; 105% in the test with HT29 colon; 100% with SNB-75 CNS. For the same compound, the growth with SNB-19 CNS was 103%; in the test with U251 CNS, 117%; in the test with PC-3 prostate it was 102%; in the test with SK-MEL-5 melanoma, 114%; with UACC-62 melanoma it was 106%; in the test with LOX IMVI melanoma, 120%. Moreover, in the test with SK-MEL-28 melanoma, the growth was 117%.
As to `COc1ccc(/C(=C\c2ccc3c(c2)OCO3)C(=O)Nc2nc3ccccc3s2)cc1`, the growth was 102% with DU-145 prostate; 95.3% in the test with MALME-3M melanoma; 102% with MDA-MB-231 breast; 118% in the test with RXF 393 renal; 96% with SF-268 CNS; 104% in the test with SF-539 CNS. The growth in the test with UACC-257 melanoma is 99.7%; in the test on M14 melanoma, 107%; with HCT-15 colon it was 93.2%; in the test with HT29 colon, 94.6%; in the test on SNB-75 CNS, 103%; with SNB-19 CNS it was 109%. In addition, the growth was 101% in the test with U251 CNS; 106% in the test on PC-3 prostate; 98.9% in the test with SK-MEL-5 melanoma; 102% with UACC-62 melanoma; 100% in the test with LOX IMVI melanoma; 104% with SK-MEL-28 melanoma.
For the compound `COc1ccc2nc(NC(=O)/C(=C/c3cc(OC)c(OC)c(OC)c3)c3ccc(OC)c(OC)c3)sc2c1`, the growth in the test on DU-145 prostate is 106%; with MALME-3M melanoma, 98%; in the test with MDA-MB-231 breast, 68.8%; with RXF 393 renal, 107%; with SF-268 CNS, 99.9%; in the test on SF-539 CNS, 102%. Further, the growth in the test on UACC-257 melanoma was 97.2%; with M14 melanoma, 104%; in the test on HCT-15 colon it was 100%; in the test with HT29 colon, 88.4%; with SNB-75 CNS, 94.3%; in the test with SNB-19 CNS, 102%. In addition, the growth with U251 CNS was 94.6%; in the test with PC-3 prostate, 86.8%; in the test on SK-MEL-5 melanoma, 93%; with UACC-62 melanoma, 90.5%; in the test on LOX IMVI melanoma, 90.4%; in the test with SK-MEL-28 melanoma, 105%.
Regarding `Nc1c(C(=O)c2ccc(Br)cc2)sc2nc3c(cc12)CCCC3`, the growth in the test with DU-145 prostate is 92.4%; in the test with MALME-3M melanoma, 82.6%; in the test on MDA-MB-231 breast, 91%; in the test with RXF 393 renal, 62.5%; in the test with SF-268 CNS, 101%; in the test on SF-295 CNS, 98.2%. Further, the growth in the test on SF-539 CNS is 92%; with UACC-257 melanoma, 91.9%; in the test with M14 melanoma it was 82.7%; in the test on HCT-15 colon it was 80.9%; with HT29 colon, 96.6%; in the test with SNB-75 CNS, 101%. For the same compound, the growth in the test with U251 CNS is 89.6%; with PC-3 prostate it was 85.4%; in the test on UACC-62 melanoma, 93.9%; with LOX IMVI melanoma, 112%; in the test with SK-MEL-28 melanoma it was 89%.
For `COc1ccc2c(c1)CCCC21C(=O)Nc2ccccc21` (stereo unspecified), the growth was 103% in the test on DU-145 prostate; 102% in the test on MALME-3M melanoma; 99.4% with MDA-MB-231 breast; 110% in the test on RXF 393 renal; 86.6% in the test with SF-268 CNS; 101% in the test with SF-539 CNS. Further, the growth in the test with UACC-257 melanoma was 110%; with M14 melanoma, 109%; in the test with HCT-15 colon, 97.2%; with HT29 colon it was 87.4%; in the test on SNB-75 CNS it was 101%; with SNB-19 CNS, 105%. For the same compound, the growth with U251 CNS is 99.3%; in the test with PC-3 prostate, 104%; with SK-MEL-5 melanoma it was 103%; with UACC-62 melanoma it was 106%; in the test with LOX IMVI melanoma, 98%; in the test with SK-MEL-28 melanoma it was 111%.
In the case of `Cc1nc2n[nH]c(N)c2nc1C`, the growth is 119% in the test with DU-145 prostate; 105% in the test with MALME-3M melanoma; 120% in the test on MDA-MB-231 breast; 119% in the test with RXF 393 renal; 105% in the test with SF-295 CNS; 103% in the test on SF-539 CNS. Further, the growth in the test on UACC-257 melanoma is 96.8%; in the test on HCT-15 colon it was 103%; in the test with HT29 colon it was 93.6%; in the test on SNB-75 CNS, 93.1%; in the test with SNB-19 CNS, 103%; in the test with U251 CNS, 107%. For the same compound, the growth was 102% in the test on PC-3 prostate; 96.6% in the test with SK-MEL-5 melanoma; 106% in the test with UACC-62 melanoma; 98.9% in the test with LOX IMVI melanoma; 105% in the test with SK-MEL-28 melanoma.
In the case of `O=C(Nc1cccc(Cl)c1)Nc1cc(C(F)(F)F)ccc1Cl`, the growth in the test on K-562 leukemia was 16.4%; with MALME-3M melanoma, 5.85% (active); in the test with MDA-MB-231 breast it was 25.5%; in the test on RXF 393 renal, 40.7%; in the test with SF-268 CNS, 41.8%; with SF-295 CNS, -1.4% (active). Besides, the growth in the test with SF-539 CNS was 43.5%; with UACC-257 melanoma, 19.6%; with M14 melanoma it was 18.2%; in the test on HCT-15 colon, 9.83% (active); with HT29 colon, 4.03% (active); in the test with SNB-75 CNS, 18.2%. Besides, the growth with SNB-19 CNS was 16.6%; with U251 CNS it was 6.86% (active); in the test on PC-3 prostate it was -3.53% (active); with SK-MEL-5 melanoma it was 24.4%; with UACC-62 melanoma, -8.9% (active); with LOX IMVI melanoma it was -11.8% (active). Moreover, the growth in the test on SK-MEL-28 melanoma was 25.5%.
Turning to `N[C@@H](CO)C(=O)O`, the growth was 101% in the test with DU-145 prostate; 110% in the test with K-562 leukemia; 93.4% with MDA-MB-231 breast; 108% with RXF 393 renal; 95.1% with SF-268 CNS; 113% in the test with SF-539 CNS. The growth with UACC-257 melanoma is 104%; in the test with M14 melanoma it was 107%; in the test on HCT-15 colon, 109%; in the test with HT29 colon, 109%; with SNB-19 CNS it was 105%; in the test on U251 CNS, 102%. For the same compound, the growth in the test with PC-3 prostate is 96.8%; in the test with SK-MEL-5 melanoma, 104%; in the test with UACC-62 melanoma, 91.9%; in the test on LOX IMVI melanoma, 130%; with SK-MEL-28 melanoma, 107%.
